# Data reported in ChEMBL document CHEMBL3988442, “University of Dundee, Small-Polar-MMV Screening Library” (2021).
# For some assays here: Entries with a potency or affinity are not part of this list.
# Tests used:
# Set-up in all cases: scale not given: direction of the effect not stated beside the values
# [1] = molecular target: Protein translocase subunit SecA (Escherichia coli (strain K12)) (UniProt P10408); assay: Assay to Identify E. coli SecA ATPase Inhibitors; type: functional; settings: 30 µM
# [2] = molecular target: T1, Ubiquitin-activating enzyme e1, putative (Leishmania donovani (strain BPK282A1)) (UniProt E9BSI1); assay: Leishmania donovani Ubiquitin Activating Enzyme (LdE1); type: functional; settings: 30 µM
# T1 sequence (whole entry): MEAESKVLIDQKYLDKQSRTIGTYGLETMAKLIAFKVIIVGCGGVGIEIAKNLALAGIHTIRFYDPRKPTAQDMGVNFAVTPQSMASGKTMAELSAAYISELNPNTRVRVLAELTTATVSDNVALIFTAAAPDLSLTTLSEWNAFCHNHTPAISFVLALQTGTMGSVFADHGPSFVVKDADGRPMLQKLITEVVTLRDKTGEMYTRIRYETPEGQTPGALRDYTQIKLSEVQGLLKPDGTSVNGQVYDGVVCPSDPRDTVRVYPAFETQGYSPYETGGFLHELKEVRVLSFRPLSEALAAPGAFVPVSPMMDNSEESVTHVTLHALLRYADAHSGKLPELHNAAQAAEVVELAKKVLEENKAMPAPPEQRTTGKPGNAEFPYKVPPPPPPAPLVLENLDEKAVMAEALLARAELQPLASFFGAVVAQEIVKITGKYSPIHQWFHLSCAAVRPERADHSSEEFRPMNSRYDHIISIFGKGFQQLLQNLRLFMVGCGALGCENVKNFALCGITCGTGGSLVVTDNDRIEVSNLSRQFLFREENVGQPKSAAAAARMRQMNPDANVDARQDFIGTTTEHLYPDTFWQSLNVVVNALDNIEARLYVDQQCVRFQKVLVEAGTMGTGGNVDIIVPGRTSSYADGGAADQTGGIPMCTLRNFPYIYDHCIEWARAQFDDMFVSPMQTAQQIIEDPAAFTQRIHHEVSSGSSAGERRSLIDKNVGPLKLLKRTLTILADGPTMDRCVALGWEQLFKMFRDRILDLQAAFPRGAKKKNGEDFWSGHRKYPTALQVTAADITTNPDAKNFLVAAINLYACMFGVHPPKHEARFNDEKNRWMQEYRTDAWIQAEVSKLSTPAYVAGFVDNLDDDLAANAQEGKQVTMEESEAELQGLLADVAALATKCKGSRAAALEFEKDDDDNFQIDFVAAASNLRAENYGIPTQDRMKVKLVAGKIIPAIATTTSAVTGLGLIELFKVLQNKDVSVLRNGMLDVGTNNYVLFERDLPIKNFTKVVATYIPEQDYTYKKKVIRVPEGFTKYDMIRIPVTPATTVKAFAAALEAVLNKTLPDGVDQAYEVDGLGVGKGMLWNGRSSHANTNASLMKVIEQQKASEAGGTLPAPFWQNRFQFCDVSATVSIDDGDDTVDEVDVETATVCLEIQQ
# [3] = molecular target: AMP-activated protein kinase, AMPK (Homo sapiens) (UniProt P54646+O43741+P54619+Q9UGJ0+Q9Y478+Q13131+Q9UGI9); assay: AMP-dependent Kinase enzyme assay. An in vitro enzyme assay that detects ADP turnover that is directly proportional to AMPK activity. This uses naive AMPK that is activated during the assay with MK-8722; type: functional; settings: 30 µM
# [4] = molecular target: Sialic acid-binding Ig-like lectin 9 (Homo sapiens) (UniProt Q9Y336); assay: Hs-Siglec9 ALPHAscreen SOP 20170721; settings: 10 µM
# [5] = test system: Trypanosoma cruzi; assay: Trypanosoma cruzi phosphomannomutase and mannose-1-phosphate guanylyltransferase assay; type: functional; settings: 10 µM
# [6] = molecular target: T2, Arginase-2, mitochondrial (Homo sapiens) (UniProt P78540); assay: in vitro enzyme assay to detect the production of urea directly proportional to the activity of Arginase II; type: functional; settings: 33.3 µM; also: in the data most compounds retested in dose-response had high values
# T2 sequence (whole entry): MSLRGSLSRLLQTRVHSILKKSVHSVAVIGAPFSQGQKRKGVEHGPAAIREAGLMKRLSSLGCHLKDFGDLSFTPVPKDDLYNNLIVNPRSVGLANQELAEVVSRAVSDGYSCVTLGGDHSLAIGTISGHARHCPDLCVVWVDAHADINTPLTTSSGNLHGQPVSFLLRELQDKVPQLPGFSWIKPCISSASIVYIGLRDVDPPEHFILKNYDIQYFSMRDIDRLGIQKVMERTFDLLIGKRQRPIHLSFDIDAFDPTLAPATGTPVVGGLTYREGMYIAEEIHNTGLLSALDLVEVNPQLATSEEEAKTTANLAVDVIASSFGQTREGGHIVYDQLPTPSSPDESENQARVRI
# [7] = molecular target: T3, Proteasome subunit beta (Trypanosoma cruzi) (UniProt O96673); assay: Trypanosoma cruzi proteasome chymotrypsin-like activity (TcProtChymo) assay.; also: in the data most compounds retested in dose-response had high values; type: functional; settings: 9.37 µM
# T3 sequence (whole entry): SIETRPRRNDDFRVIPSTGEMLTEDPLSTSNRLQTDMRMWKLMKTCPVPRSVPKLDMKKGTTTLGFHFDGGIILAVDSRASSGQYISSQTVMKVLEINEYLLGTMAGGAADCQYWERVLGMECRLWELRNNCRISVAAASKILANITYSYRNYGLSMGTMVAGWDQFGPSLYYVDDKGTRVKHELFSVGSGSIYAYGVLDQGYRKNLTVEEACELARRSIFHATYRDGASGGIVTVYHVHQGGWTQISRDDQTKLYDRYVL
# [8] = species on record: Homo sapiens; assay: To identify inhibition of the IFN signalling (Jak-Stat) pathway via expression of an eGFP reporter gene under the control of an IFN-stimulated response element (ISRE) containing MxA promoter.; type: functional; settings: 30 µM
# [9] = molecular target: T4, Tyrosyl-tRNA synthetase, putative (Trypanosoma cruzi (strain CL Brener)) (UniProt Q4DSP6); assay: Trypanosoma cruzi tyrosyl tRNA synthetase (TcYRS) _High Tyrosine SOP; type: functional; settings: 30 µM; also: in the data most compounds retested in dose-response had high values
# T4 sequence (whole entry): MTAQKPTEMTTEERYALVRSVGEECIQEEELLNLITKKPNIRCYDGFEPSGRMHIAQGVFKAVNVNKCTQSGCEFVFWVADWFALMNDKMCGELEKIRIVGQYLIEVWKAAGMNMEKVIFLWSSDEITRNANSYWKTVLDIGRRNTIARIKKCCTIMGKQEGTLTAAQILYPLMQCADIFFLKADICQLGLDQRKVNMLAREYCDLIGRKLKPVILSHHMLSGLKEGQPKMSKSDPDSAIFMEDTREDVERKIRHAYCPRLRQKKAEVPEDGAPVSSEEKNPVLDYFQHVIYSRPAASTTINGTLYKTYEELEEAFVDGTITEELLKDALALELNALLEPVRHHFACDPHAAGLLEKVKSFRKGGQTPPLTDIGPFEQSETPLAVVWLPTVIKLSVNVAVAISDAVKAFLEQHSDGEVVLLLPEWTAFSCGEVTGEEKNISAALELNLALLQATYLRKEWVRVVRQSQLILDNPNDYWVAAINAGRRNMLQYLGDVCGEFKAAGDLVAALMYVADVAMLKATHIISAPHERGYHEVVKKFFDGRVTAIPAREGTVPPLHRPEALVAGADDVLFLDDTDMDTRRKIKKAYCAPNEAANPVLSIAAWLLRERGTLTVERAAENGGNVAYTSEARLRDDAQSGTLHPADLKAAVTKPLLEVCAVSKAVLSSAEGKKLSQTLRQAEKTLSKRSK
# [10] = molecular target: T4, Tyrosyl-tRNA synthetase, putative (Trypanosoma cruzi (strain CL Brener)); assay: Trypanosoma cruzi tyrosyl tRNA synthetase (TcYRS) SOP; type: functional; settings: 30 µM
# [11] = molecular target: Chromo domain-containing protein 1 (Saccharomyces cerevisiae (strain ATCC 204508 / S288c) (Baker's yeast)) (UniProt P32657); assay: ScCHD-1 Enzyme Inhibition Assay; type: functional; settings: 30 µM; also: in the data most compounds retested in dose-response had high values
# Chromo domain-containing protein 1 (Saccharomyces cerevisiae (strain ATCC 204508 / S288c) (Baker's yeast)), sequence (P32657 whole entry, the tested form may be a part): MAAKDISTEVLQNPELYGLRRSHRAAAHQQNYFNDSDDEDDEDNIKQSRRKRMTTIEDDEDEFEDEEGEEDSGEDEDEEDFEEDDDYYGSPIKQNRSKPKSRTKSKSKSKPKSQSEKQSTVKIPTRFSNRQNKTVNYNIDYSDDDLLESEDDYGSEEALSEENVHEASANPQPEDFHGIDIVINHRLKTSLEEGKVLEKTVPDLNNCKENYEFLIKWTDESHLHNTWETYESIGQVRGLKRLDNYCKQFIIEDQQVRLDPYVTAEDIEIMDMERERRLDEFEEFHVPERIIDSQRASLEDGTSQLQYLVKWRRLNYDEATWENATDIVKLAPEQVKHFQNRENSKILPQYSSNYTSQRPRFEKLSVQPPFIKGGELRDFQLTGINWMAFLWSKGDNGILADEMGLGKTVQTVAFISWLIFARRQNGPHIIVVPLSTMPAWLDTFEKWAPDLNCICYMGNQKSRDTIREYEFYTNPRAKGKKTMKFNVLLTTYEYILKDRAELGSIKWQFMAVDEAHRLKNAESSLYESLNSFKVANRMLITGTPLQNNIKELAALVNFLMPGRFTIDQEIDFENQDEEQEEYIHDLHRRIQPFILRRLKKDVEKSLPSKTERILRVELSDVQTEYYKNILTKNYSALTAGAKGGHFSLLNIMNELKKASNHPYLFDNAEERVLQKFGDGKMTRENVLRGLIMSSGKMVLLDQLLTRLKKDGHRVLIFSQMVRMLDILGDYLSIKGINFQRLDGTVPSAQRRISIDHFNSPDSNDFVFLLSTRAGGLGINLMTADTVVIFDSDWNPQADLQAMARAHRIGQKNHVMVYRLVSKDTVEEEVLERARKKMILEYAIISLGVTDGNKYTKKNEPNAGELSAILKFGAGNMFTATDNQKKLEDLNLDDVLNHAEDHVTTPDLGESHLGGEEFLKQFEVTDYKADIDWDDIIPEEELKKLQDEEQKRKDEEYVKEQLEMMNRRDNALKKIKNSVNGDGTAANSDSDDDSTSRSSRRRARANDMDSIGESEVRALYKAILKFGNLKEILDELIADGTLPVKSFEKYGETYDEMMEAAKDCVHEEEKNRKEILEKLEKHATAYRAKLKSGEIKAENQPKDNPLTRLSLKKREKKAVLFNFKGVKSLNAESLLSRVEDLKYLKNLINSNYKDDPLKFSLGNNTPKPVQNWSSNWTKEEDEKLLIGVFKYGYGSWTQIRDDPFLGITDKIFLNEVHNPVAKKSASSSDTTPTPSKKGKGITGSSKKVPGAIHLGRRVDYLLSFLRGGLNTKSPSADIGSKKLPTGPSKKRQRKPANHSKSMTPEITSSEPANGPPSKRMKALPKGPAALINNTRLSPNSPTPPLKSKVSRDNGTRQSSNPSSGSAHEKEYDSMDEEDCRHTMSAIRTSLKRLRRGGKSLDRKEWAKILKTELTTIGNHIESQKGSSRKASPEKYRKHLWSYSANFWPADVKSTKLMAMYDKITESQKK
# Sialic acid-binding Ig-like lectin 9 (Homo sapiens), sequence (Q9Y336 whole entry): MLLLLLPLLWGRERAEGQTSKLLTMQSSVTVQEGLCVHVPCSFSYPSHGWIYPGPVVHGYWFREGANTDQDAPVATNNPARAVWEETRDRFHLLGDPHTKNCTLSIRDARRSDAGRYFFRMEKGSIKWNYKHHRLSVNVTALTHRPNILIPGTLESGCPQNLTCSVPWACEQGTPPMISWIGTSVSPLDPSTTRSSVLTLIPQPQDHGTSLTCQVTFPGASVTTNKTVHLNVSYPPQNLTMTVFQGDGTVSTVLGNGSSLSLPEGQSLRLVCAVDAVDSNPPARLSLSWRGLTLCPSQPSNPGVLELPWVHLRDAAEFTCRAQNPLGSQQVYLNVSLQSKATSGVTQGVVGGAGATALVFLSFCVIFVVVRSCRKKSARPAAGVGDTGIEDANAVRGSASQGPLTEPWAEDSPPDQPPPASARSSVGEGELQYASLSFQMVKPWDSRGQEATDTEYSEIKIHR
# Protein translocase subunit SecA (Escherichia coli (strain K12)), sequence (P10408 whole entry): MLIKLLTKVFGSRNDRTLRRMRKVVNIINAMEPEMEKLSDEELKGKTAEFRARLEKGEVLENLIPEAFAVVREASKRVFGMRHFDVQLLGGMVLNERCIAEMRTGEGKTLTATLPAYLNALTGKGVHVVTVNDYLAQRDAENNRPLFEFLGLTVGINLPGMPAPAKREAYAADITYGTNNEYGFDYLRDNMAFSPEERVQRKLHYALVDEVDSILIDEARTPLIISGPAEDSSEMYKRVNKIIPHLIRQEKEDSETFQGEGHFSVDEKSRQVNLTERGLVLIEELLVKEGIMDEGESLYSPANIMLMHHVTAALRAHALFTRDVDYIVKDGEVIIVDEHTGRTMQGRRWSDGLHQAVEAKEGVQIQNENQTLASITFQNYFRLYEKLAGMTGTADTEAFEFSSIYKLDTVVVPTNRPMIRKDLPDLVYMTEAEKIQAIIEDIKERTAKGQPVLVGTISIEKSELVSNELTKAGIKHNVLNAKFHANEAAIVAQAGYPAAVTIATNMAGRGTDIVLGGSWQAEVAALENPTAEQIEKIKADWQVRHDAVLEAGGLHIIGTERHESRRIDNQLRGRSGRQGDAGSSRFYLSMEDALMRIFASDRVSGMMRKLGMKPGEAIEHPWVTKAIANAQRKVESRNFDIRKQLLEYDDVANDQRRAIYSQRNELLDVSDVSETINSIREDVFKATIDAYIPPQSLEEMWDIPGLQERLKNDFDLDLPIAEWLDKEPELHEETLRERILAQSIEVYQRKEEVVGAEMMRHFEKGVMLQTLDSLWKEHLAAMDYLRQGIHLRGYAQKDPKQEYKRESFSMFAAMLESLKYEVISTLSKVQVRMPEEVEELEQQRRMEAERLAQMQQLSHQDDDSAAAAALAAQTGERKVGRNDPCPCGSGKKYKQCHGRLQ
SMILES,Percent Effect [1] [%],Percent Effect [2] [%],Percent Effect [3] [%],Percent Effect [4] [%],Percent Effect [5] [%],Percent Effect [6] [%],Percent Effect [7] [%],Percent Effect [8] [%],Percent Effect [9] [%],Percent Effect [10] [%],Percent Effect [11] [%]
CCc1cnc2c(c1Nc1ccncc1)c(=O)n(C)c(=O)n2C,0.799,18.2,5.71,-13.1,2.27,1.94,14.6,35.5,7.41,14.1,-10.9
CCN(Cc1nc2c(cnn2C)c(=O)[nH]1)c1cccc(Cl)c1,-2.52,10.4,4.11,-5.62,1.27,0.632,14.3,16.2,1.91,14.1,-9.43
Cc1cc(C)c(CNC(=O)N2CCCC2c2ccccc2)c(=O)[nH]1 (configuration not stated),-1.29,-77.2,4.12,3.59,3.59,3.23,19.4,-0.586,3.12,17.7,-23.8
Cc1nccn1-c1cc(CNC(=O)C(C)(C)C)ccn1,-0.152,11,4.7,6.88,0.588,34.1,18.1,-3.27,2.15,17.5,-6.75
CCn1nc(CNC(=O)C2CC(=O)N(C3CCCC3)C2)c2ccccc21 (configuration not stated),-9.13,2.7,3.05,28.4,-1.74,-2.86,3.79,10.4,-0.529,2.44,-3.19
CC(C)(C)c1nnc(CN2CCCC2c2noc(C3CC3)n2)o1 (configuration not stated),0.285,8.11,0.0576,-0.506,2.32,-0.554,8.08,-8.49,10.9,28.1,-6.45
CN(C)CC(=O)N1CCC2(CC1)CN(c1ccsc1)C(=O)CO2,-9.33,2.67,3.11,-6.49,-4.33,-0.233,3.96,15.6,0,-3.85,-3.46
COc1ccccc1CCNC(=O)CN1CCCC1c1noc(C)n1 (configuration not stated),-1.65,2.63,3.18,11.8,-1.69,1.53,12.9,5.32,4.41,17.1,-5.97
O=C(c1ccc(F)cc1)N1C[C@H]2CCC[C@@]2(COCc2ccccn2)C1,-4.13,8.11,-4.94,1.62,2.44,7.96,22,-12.1,3.24,17.9,1.95
Cc1cc(C2CCCN(CCCNS(C)(=O)=O)C2)n[nH]1 (configuration not stated),-3.61,2.53,-4.24,13.7,-0.283,-2.66,-2.7,-2.96,5.42,3.8,-0.769
CC1CCN(C(=O)CN(Cc2ccco2)C2CC2)CC1,-1.66,2.6,6.73,0.322,6.95,-1.47,7.84,3.81,1.91,7.06,-5.98
CN1CCCC1CNC(=O)c1nnn(-c2ccc(F)cc2)c1C1CC1 (configuration not stated),-5.49,0,1.3,3.88,-5.86,0,8.2,10.9,4.95,3.66,-4.68
CC(C)NC(=O)CS(=O)(=O)Cc1cc(Cl)c2c(c1)OCCO2,-2.36,20.2,-6.59,-0.915,-0.283,-1.52,0.737,13.3,7.39,24.1,-5.39
Cc1cc(C)n(C2CCCN(C(=O)CCCNc3ncccn3)C2)n1 (configuration not stated),-6.94,13.9,-2.21,-4.67,3.38,2.8,10.6,-0.293,4.17,20.2,-26.7
O=C(C1CCC1)N1CCC2(COCc3cnc(N4CCOCC4)nc32)C1 (configuration not stated),2.09,13.3,-2.58,-6.19,0.772,-59.7,9.23,-2.75,2.08,12.5,-9.27
COc1ccc(CN2CCn3c(CNS(C)(=O)=O)nnc3C2)cc1,-9.41,5.41,-37.8,-5.71,-16.5,-3.5,2.77,14.7,0,5.13,1
COc1ccccc1OCC(=O)Nc1ncccc1OC(F)F,-3.34,1.39,-0.812,-4.65,-7.48,4.86,13.2,-3.02,1.05,-5.13,-3.95
CC(C)Oc1ncc(C(=O)N2CCC(NC(=O)C3CC3)CC2)cc1Cl,-5.61,-2.74,-0.0193,-3.72,-5.56,-0.798,12.8,5.13,0,6.17,-0.607
COc1ccc(C2=CCN(C(=O)C3CC(=O)N(C4CC4)C3)CC2)cc1 (configuration not stated),-3.27,-5.26,2.62,-10.1,-2.15,2.16,1.61,19.9,2.46,-6.17,-1.27
O=C(c1cnccn1)N1CCN2C[C@H](OCc3ccccn3)C[C@H]2C1,-0.668,0,2.67,7.25,-3.09,0.538,13,-9.74,1.04,-2.5,3.56
CC(C)c1nn(C)c(N2CCOCC2)c1CNC(C)c1cccs1 (configuration not stated),-3.9,-13.2,-6.19,-4.57,-2.71,-1.08,1.44,-28.8,11.3,18.5,-4.62
O=C(NCc1cc[nH]n1)NC1CCCN(c2ncccn2)C1 (configuration not stated),-1.16,10.5,6.14,-0.458,-4.58,-4.73,16,-3.24,4.25,13,-5.61
